Source: PubChem BioAssay (National Center for Advancing Translational Sciences (NCATS))
An excerpt weighted towards active compounds, which were near 9.4% of everything screened.
AMA1 RON2 block – qHTS for Inhibitors of AMA1-RON; Towards Development of Antimalarial Drug Lead: Primary Screen; Plasmodium falciparum AMA1 (3D7) - RON2 peptide interaction; AlphaScreen AMA1-biotinylated RON2 peptide binding; Potency, µM (doses to about 58.2 µM), for the others: at the top dose activity change, negative = inhibition, usual class: inhibitors; 360,000 compounds, 0.2% hits; AID 720542, 2013;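 further: potency means the concentration at half of the fitted maximal effect; 0% = vehicle wells and -100% = peptide control; nearly all actives have a fitted effect of over 45% in size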
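AMA1 (3D7) with his tag at 25 nM final met compounds first, then biotinylated RON2 peptide at 25 nM; detection used donor plus acceptor beads, 10 µg/mL apiece, read by AlphaScreen after 30 min at room temperature.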
Pf growth 96h – Primary qHTS for delayed death inhibitors of the malarial parasite plastid, 96 hour incubation | 320,000 compounds, 6.9% hits | Potency, µM (highest dose often 28.7 µM), without a hit: at the top dose activity change, negative = inhibition, most hits filed as inhibitors | P. falciparum luciferase reporter growth, 96 h; further: potency means the concentration at half of the fitted maximal effect; on the % scale 0 is the no-effect control and ±100 the full control effect
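Delayed-death screen, second-generation endpoint: infected erythrocytes, 2% hematocrit, 0.05% parasitemia final; 96 hours at 37 C, 5% CO2; luciferase detection reagent; luminescence decrease equals reduced growth.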
SARS PLpro yeast-1 – qHTS of Yeast-based Assay for SARS-CoV PLP; S. cerevisiae expressing SARS-CoV PLpro, growth rescue; Potency, µM (doses to about 32.9 µM), for inactives: at the highest dose activity, positive = growth rescue, most hits filed as activators; 330,000 compounds, 0.19% hits; calls by dose curve; further: potency means the concentration at half of the fitted maximal effect; 0% is about no effect; nearly all actives have a fitted effect of over 55% in size
Pf growth 48h – Primary qHTS for delayed death inhibitors of the malarial parasite plastid, 48 hour incubation; Potency, µM (series often up to 28.7 µM), for the others: top-dose activity change, negative = inhibition, most hits filed as inhibitors; 310,000 compounds, 5.9% hits; P. falciparum luciferase growth in erythrocytes, 48 h; further: potency means the concentration at half of the fitted maximal effect; on the % scale 0 is the no-effect control and ±100 the full control effect
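Luciferase-expressing parasites in RBCs, 2% Hct / 0.1% parasitemia final; RPMI 1640 + 0.5% Albumax; 37 C, 5% CO2, one generation; luminescence read-out, lower signal = inhibition.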
SARS PLpro yeast-2 – qHTS of Yeast-based Assay for SARS-CoV PLP: Hit Validation | shares compounds with SARS PLpro yeast-1 | AID 652038, 2013 | 1,000 compounds, 19% hits | yeast expressing SARS-CoV PLpro, growth phenotype rescue | calls only; call rule not given here
Active calls of the source: *; i = inactive; u = inconclusive; x = no result given; + = active, no number; [ ] = remark or other dose. Unless noted, the call rests on the fitted dose curve; in most records, active means well fitted curve in the direction sought with a large enough effect; inconclusive means small, poorly fitted or top-dose-only effect, or another doubt; inactive means no such curve, though single readings can be large; an effect the other way counts as inactive or inconclusive.

SMILES	AMA1 RON2 block	Pf growth 96h	SARS PLpro yeast-1	Pf growth 48h	SARS PLpro yeast-2
CCn1c(=O)c(=O)[nH]c2cc(C(=O)NC3CCCC3)ccc21	0%	18%	-1%	-4%	x
Cc1[nH]nc2ncc(C(=O)c3cc(F)ccc3O)cc12	1%	u	12%	x	x
Cc1cccc(C)c1NC(=O)Cn1c(=O)c(N2CCCCC2)c(N)n(C)c1=O	-9%	x	11µM*	x	i
COC(=O)c1ccc(OC(=O)c2cccnc2)cc1	1%	u	16µM*	-1%	u
Cc1ccc(-n2nc(C)c(C(=O)N3CCN(C(=O)c4ccco4)CC3)c2-n2cccc2)cc1	9%	-6%	-4%	u	x
CC(C)C(=O)Nc1cccc(C(=O)Nc2nnc(C(C)(C)C)s2)c1	7%	81%	u	42%	i
COc1ccc(NC(=S)NN2C(C)CCCC2C)cc1 (stereo unspecified)	-2%	-28%	13µM*	6%	+
COc1cccc(NS(=O)(=O)c2ccc3[nH]cc(C(=O)NC4CC4)c(=O)c3c2)c1	-17%	u	-11%	u	x
COc1ccc(C(C[N+](=O)[O-])C2(c3ccc(OC)c(OC)c3)C(=O)c3ccccc3C2=O)cc1 (stereo unspecified)	u	101%	-87%	-12%	x
Cc1c(Br)c([N+](=O)[O-])nn1CC(=O)NCc1cccs1	-3%	0%	4%	-25%	x
C(=C\c1ccccc1)/CNn1cnnc1	8%	u	u	18%	i
CCC(C)c1ccccc1NC(=O)COC(=O)c1ccc2[nH]c3c(c2c1)CCCC3 (stereo unspecified)	-25%	u	-32%	u	x
CCCCOc1ccc(C(=O)NCC(=O)NC2CC2)cc1	29%	30%	11µM*	5%	i
C/C(=N\NC(=O)c1cc(-c2cccnc2)nc2ccccc12)c1ccc(O)cc1O	66%	u	u	9.3µM*	i
COC(=O)c1cc(OC)c(OC)cc1NCC(=O)Nc1ccc(C)cc1	4%	9%	4.5µM*	-10%	i
COc1ccc(C(c2c(NC(=O)c3ccco3)sc(C)c2C)N2CCOCC2)cc1 (stereo unspecified)	4%	10%	-3%	u	x
COc1cccc(C2c3[nH]c4ccccc4c3C[C@H]3C(=O)N(c4ccccc4C(=O)N4CCC(C(=O)O)CC4)C(=O)N23)c1 (stereo partly specified)	-10%	u	-13%	u	x
Cc1ccc(-c2nc3ccccc3c(=O)n2-c2cc(C)ccn2)cc1	9%	7%	4µM*	-7%	i
CCc1nnc(NC(=O)c2ccc(NC(=O)C(C)C)cc2)s1	-2%	26%	-1%	40%	x
CC(=O)Nc1cc2c(ccc3ccccc32)oc1=O	-1%	0%	-3%	4%	x
CC1CCCN(c2nc3c(c(=O)[nH]c(=O)n3C)n2CCCc2ccccc2)C1 (stereo unspecified)	-4%	u	u	u	i
Cc1ccc2[nH]c(=O)c(C3C(C#N)=C(N)Oc4c3ccc3cccnc43)cc2c1 (stereo unspecified)	-11%	x	13µM*	u	+
CCCN(CCC(=O)Nc1cc(OC)cc(OC)c1)CC1CC1	6%	-13%	-7%	u	x
Cc1ccc(-n2nc3c(N4CCC(C(=O)NCCc5cccs5)CC4)nnc(C)c3c2C)cc1	-6%	10%	28%	u	x
O=c1[nH]c(CN2CCN(c3ccccn3)CC2)nc2c(Br)cc(Br)cc12	52%	7%	0%	-7%	x
SMILES	AMA1 RON2 block	Pf growth 96h	SARS PLpro yeast-1	Pf growth 48h	SARS PLpro yeast-2
COc1ccc(-c2nn(-c3ccccc3)cc2/C=N/NC(=S)NC(C)C)cc1OC	-2%	u	7.1µM*	u	+
O=C1CC2c3ccccc3C1C1C(=O)N(CCO)C(=O)C21 (stereo unspecified)	21%	32%	1%	-10%	x
CCOC(=O)c1ccc(-n2c(O)c(/C=N/NC(=O)C3COc4ccccc4O3)c3ccccc3c2=O)cc1 (stereo unspecified)	86%	-19%	4.5µM*	10%	i
Cc1ccc2[nH]c(=S)cc(C)c2c1	29%	-2%	22µM*	u	+
Cc1sc2nc(CSCC(=O)N(C)c3ccccc3)[nH]c(=O)c2c1C	4%	u	u	u	i
Cc1ccc(N2CCN(/N=C/C3=C(N4CCOCC4)C(=C\c4ccccc4)/CC3)CC2)cc1	-6%	-3%	3%	14%	x
CC(C)Nc1nc(NC(C)C)nc(OCCOC(=O)c2ccccc2)n1	1%	u	u	-26%	i
